AID504770: growth inhibition of E. coli YBA685, primary screen, V. cholerae RctB inhibitors. E. coli YBA685 rctB-dependent plasmid, OD600 growth, 3 h; active compounds read low. z-score (concentration not given with the values). 0.27% of 130,000 active; in the data active = z-score below about -2, passing the limit was not always enough
MbtI inh: MbtI salicylate synthase inhibitors, primary screen, biochemical, fluorescence intensity; P9WFX0; purified MbtI enzyme, fluorescence intensity read-out; inhibition, % (no concentration beside the values); 0.89% of 100,000 active; in the data active = inhibition mostly above about 56%, no sharp cut-off; inactive = mostly below about 77%
PV pol inh: poliovirus RdRp elongation inhibitors, primary screen, biochemical, fluorescence polarization, total intensity; Genome polyprotein (Poliovirus type 1 (strain Mahoney)), P03300; poliovirus polymerase elongation; active compounds read low; % elongation, % (compound at 16.7 µg/mL); 0.66% of 150,000 active; AID 588519, 2011; in the data active = % elongation below about 90%
Target sequence (P03300 1749-2209 limits assumed): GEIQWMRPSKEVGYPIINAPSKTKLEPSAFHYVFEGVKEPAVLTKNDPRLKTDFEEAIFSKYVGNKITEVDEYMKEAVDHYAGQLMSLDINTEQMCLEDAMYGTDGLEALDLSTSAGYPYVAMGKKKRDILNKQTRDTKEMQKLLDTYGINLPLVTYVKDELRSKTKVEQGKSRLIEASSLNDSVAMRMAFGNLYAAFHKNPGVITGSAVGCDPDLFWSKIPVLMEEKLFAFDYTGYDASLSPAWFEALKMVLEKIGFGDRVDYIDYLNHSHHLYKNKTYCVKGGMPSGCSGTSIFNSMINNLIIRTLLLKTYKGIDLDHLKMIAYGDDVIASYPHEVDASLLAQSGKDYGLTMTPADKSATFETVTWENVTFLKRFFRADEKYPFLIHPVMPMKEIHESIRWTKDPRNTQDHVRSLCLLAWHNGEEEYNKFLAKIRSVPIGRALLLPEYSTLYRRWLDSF
MenB inh: M. tuberculosis MenB inhibitors, primary screen, biochemical, absorbance; 1,4-dihydroxy-2-naphthoyl-CoA synthase (Mycobacterium tuberculosis (strain ATCC 25618 / …; MenB enzyme assay, absorbance read-out; inhibition, % (test concentration not listed); 0.43% of 100,000 active; AID 540299, 2011; in the data active = inhibition above about 21%, passing the limit was not always enough
Numbers stand for hits; . = inactive; / = no result shown; ! = a repeat was not active. In the library only some 1.5% were active in any assay of this set; here they are far more common.

SMILES	AID504770	MbtI inh	PV pol inh	MenB inh
C=CCn1c(NC(=O)c2ccccc2)c(C(=O)OCC)sc1=S	.	78	.	.
CC(C)Cn1c(=O)c2sccc2n2c(=S)sc(-c3ccccc3)c12	.	68.1	.	.
Cc1noc(C)c1C(=O)N(CC(=O)Nc1ccccc1Br)Cc1ccco1	.	.	.	.
O=C1C(=Cc2ccccc2)C(=O)c2ccccc21	.	95	.	.
CCOC(=O)CSc1n[nH]c(=S)s1	.	89.8	.	.
O=C(CCn1cnc2ccccc21)N/N=C/c1ccccc1	.	.	.	.
CN(C)C(CC(=O)Nc1ccc(O)cc1)C(=O)O (stereo not given)	.	/	/	/
Cc1ccc(CN(Cc2ccco2)C(=O)COc2c(C)cc(C)cc2C)cc1	/	/	.	/
CCc1ccc(NCc2cc3cc(OC)c(OC)cc3n(CC(=O)Nc3ccc(F)cc3)c2=O)cc1	/	/	.	/
Oc1ccc(O)c(C2CC3CCC2C3)c1 (stereo not given)	.	102.5	.	.
O=C(Nc1ccc(F)cc1)c1csc2c1CCCCC2	/	/	.	/
Cc1ccc(C)n1-c1cccnc1	.	.	.	/
CCOC(=O)c1c(NC(=O)CSc2nc(-c3ccc(OC)cc3)cc(C(F)(F)F)n2)sc(C)c1C	/	/	86	/
COc1ccc(C(=O)N2CC(C)CC(C)C2)cc1 (stereo not given)	.	.	.	.
CCCCNC(=O)CSc1nc(-c2ccc(OC)cc2)cc(C(F)(F)F)n1	/	/	.	/
COc1ccc(OCC(O)CNC(=O)C2=Cc3cc(Cl)ccc3OC2)cc1 (stereo not given)	.	/	/	/
FC(F)(F)/C(=N\P(=S)(N1CCOCC1)N1CCOCC1)N1CCOCC1	.	.	.	.
CCC(=O)Nc1nc2ccccc2s1	.	.	/	/
C[C@H]1COc2c(N3CCN(C)CC3)c(F)cc3c(=O)c(C(=O)O)cn1c23	-4.4	.	.	.
CCOC(=O)c1ccc(N=C=S)cc1	-2.2	.	.	.
O=C(Nc1ccc(N2CCOCC2)cc1)C1=NCCN1	.	.	63	.
O=C(O)C1C2C=CC(C2)C1C(=O)N1CCN(Cc2ccccc2)CC1 (stereo not given)	.	.	80.0	.
O=C1CCCC(O)=C1N=Nc1ccccc1C(=O)O	.	.	.	.
O=c1[nH]sc2ccccc12	.	.	.	51
O=C1CCCC1Sc1nnnn1-c1ccccc1 (stereo not given)	.	.	.	.
SMILES	AID504770	MbtI inh	PV pol inh	MenB inh
Cc1cc(C)nc(N(C#N)C(=S)N(C)C)n1	.	102.2	.	.
FC(F)(F)c1cc(-c2ccc3c(c2)OCO3)nc(=S)[nH]1	.	.	.	34.4
CCC(=O)Nc1nc2c(s1)CSc1ccccc1-2	.	95.8	.	.
CCc1nc(SCc2ccccc2)[nH]c(=O)c1C	.	83	.	.
CCOC(=O)c1nnn(-c2nn3nnnc3c3ccccc23)c1C	.	.	.	32.3
Cc1ccc(OC(=O)c2cc(-c3ccc4c(c3)OCCO4)on2)cc1C	/	/	.	/
N#CSCC(=O)c1cccs1	-3.7	/	85	.
O=C1CCCC(O)=C1N=Nc1ccc(C(=O)O)cc1	.	.	76	.
CN1CCN(C(=S)c2cccc(OCc3ccccc3)c2)CC1	.	.	.	.
C/C=C\C(=O)NCc1ccc2[nH]c3c(c2c1)CCCC3	.	/	/	/
COc1ccc(CC(=O)Nc2ccc(-c3nnc4n3CCCCC4)cc2)cc1	.	.	.	.
C/C(=N/NC(=O)c1c(N)no[n+]1[O-])c1cccs1	.	.	.	.
Cc1cc(C)c(/C=N/NC(N)=O)c(C)c1/C=N/NC(N)=O	-3.2	.	.	.
CCOC(=O)c1cc(-c2ccc(OC)cc2)nn1Cc1ccccc1	/	/	.	/
COC(=O)C1=C(C)NC(C)=C(C(=O)OC)C1c1ccccc1[N+](=O)[O-]	.	79!	.	.
CN(C)S(=O)(=O)c1cc(C(=O)NCCc2ccccc2)c(Cl)cc1Cl	.	/	/	/
O=C(Nn1cnc2c(cnn2-c2ccccc2)c1=O)C1CCCC1	.	.	.	.
CCOc1cc(CNc2ncn[nH]2)ccc1OCC(=O)NC(C)(C)C	-2.45	.	.	.
Cc1cc(C)cc(N2C(=O)N(CC(=O)c3ccc(Br)cc3)c3ccccc3S2(=O)=O)c1	/	/	.	/
O=C(O)CCN1C(=O)Cc2ccccc2C1=O	.	.	22.0	.
COc1ccccc1-c1noc(-c2ccccc2C(=O)NCc2ccco2)n1	.	59.2	.	.
Cn1nc(C(=O)N2CCN(c3ccc(Cl)cc3)CC2)c2c1-c1ccccc1SC2	/	/	.	/
Cc1ccc(CNC(=O)c2oc3ccc4c(c3c2C)C(=O)CC(C)(C)O4)cc1	.	/	/	/
CC(C)(C)C1=CC(C(C#N)C#N)c2ccccc2O1 (stereo not given)	-2.1	.	.	/
Cc1cccc(NC(=S)Nn2c(O)c(C)sc2=S)c1	.	93.2	.	.
SMILES	AID504770	MbtI inh	PV pol inh	MenB inh
Cc1nc(Cc2nnc(SCC(=O)NC(C)(C)C)o2)cs1	.	.	.	.
COc1ccc(Cc2nn3c(Cn4cnc5ccccc54)nnc3s2)cc1	.	99	.	.
CCN1C(=O)CC(OC(C)=O)C1=O (stereo not given)	.	66.0	.	.
Cc1ccc(C)c2[nH]c(=O)c(C3NC(=O)c4ccccc4N3)cc12 (stereo not given)	.	.	.	41.6
CCC(N)C12CC3CC(CC(C3)C1)C2 (stereo not given)	.	/	86	.
COC(=O)/C=C/C(=O)Nc1ccccc1	.	101.3	.	.
COC(=O)c1cc(C(=O)OC)cc(-n2c(C)cc(C3=NNC(=Nc4ccc(OC)cc4)SC3)c2C)c1	.	.	.	.
C=CCNC(=O)C1CCC(C(=O)NCC=C)CC1 (stereo not given)	.	.	.	.
c1nncn1/N=C1/CCCc2nonc21	.	84.0	.	.
CC(C)n1c(O)c(N=NC(=S)NC2CCCCC2)c2ccccc21	-2.9	.	.	.
Cc1csc(Nc2ccc(Cl)cc2)n1	.	63	.	.
O=C(O)COc1ccc(-c2nnco2)cc1	.	.	89.0	.
CC(=O)Nc1cccc(C(=O)NCc2ccc3c(c2)CCN3C(=O)c2ccccc2)c1	/	/	.	/
C1CNC(C23CC4CC(CC(C4)C2)C3)=N1	.	.	.	.
CC(NC(=O)c1ccc(-c2ccccc2)cc1)C(=O)O (stereo not given)	.	.	.	28.9
CCOC(=O)c1ccc(N=Cc2ccc(CC)cc2)cc1	.	/	.	.
Cc1nnc2c3ccccc3nc(N3CCN(c4cccc(Cl)c4)CC3)n12	/	/	.	/
Cc1ccc(C)c(S(=O)(=O)Nc2cc(Cl)c3oc(=O)sc3c2)c1	.	62.0	.	.
Cc1nc(Cc2nnc(SCc3cc(=O)oc4cc(C)c(C)cc34)o2)cs1	.	.	-2.0	.
CN1CCN(c2ccc(CN3CCS(=O)(=O)CC3)cc2)CC1	.	/	/	/
O=C(/C=C/c1ccc(Br)cc1)Nc1ccccn1	.	.	.	.
O=C(O)CO/N=C/c1ccccc1	.	.	.	.
c1ccc(CNC2=NCCS2)cc1	.	.	.	/
CCc1ccccc1NC(=O)CCC(=O)O	.	.	.	32.0
CCCc1nc(=S)[nH][nH]1	.	.	.	.
O=C(Nc1ccc(OC(F)(F)F)cc1)C1CCCN(S(=O)(=O)c2cccc3nonc23)C1 (stereo not given)	/	/	.	/

Source: PubChem (ICCB-Longwood Screening Facility, Harvard Medical School)
